{
  "source": "PubChem BioAssay",
  "note": "Activity calls are given as the source filed them. No stated cut-off is given here; in the data, active means fold change permeability below about 0.7 or above about 1.3; inactive means in between.",
  "data": [
    {"experiment": "compounds altering in vitro BBB leakiness – cell-based, FITC-avidin fluorescence, HTS, primary screen (AID 1963498); further: test concentration not given here", "conditions": "brain endothelial barrier, actives lie on both sides", "values": [
      {"compound": "CC(C)NCC(O)COc1ccc(COCCOC(C)C)cc1", "note": "(centres undefined)", "fold change permeability": "0.8 (inactive)"},
      {"compound": "CC(=O)NNC(=O)N1Cc2ccccc2Oc2ccc(Cl)cc21", "fold change permeability": "0.7 (active)"},
      {"compound": "CCN1C(=O)C=CC1=O", "fold change permeability": "1 (inactive)"},
      {"compound": "CC(=O)SCC[N+](C)(C)C", "fold change permeability": "0.8 (inactive)"},
      {"compound": "CN1CCC(=C2c3ccccc3C=Cc3ccccc32)CC1", "fold change permeability": "1.1 (inactive)"},
      {"compound": "Cc1cc(CN)cc(C)c1NC(=O)c1ccc(-c2cc(Cl)ccc2Cl)o1", "fold change permeability": "1.5 (active)"},
      {"compound": "COCCNC(=O)COc1ccc(OCCNC[C@H](O)COc2ccccc2)cc1", "fold change permeability": "1 (inactive)"},
      {"compound": "Cc1ccc(S(=O)(=O)NC(=O)NN2CCCCCC2)cc1", "fold change permeability": "1 (inactive)"},
      {"compound": "Oc1cc2c(cc1O)CN(C(=S)NCCc1ccc(Cl)cc1)CCC2", "fold change permeability": "1.8 (active)"},
      {"compound": "CCCNC(=O)NS(=O)(=O)c1ccc(Cl)cc1", "fold change permeability": "0.9 (inactive)"},
      {"compound": "C[C@@H](O[C@H]1OCCN(Cc2n[nH]c(=O)[nH]2)[C@H]1c1ccc(F)cc1)c1cc(C(F)(F)F)cc(C(F)(F)F)c1", "fold change permeability": "1.4 (active)"},
      {"compound": "CC[C@H]1OC(=O)[C@H](C)C(=O)[C@H](C)[C@@H](O[C@@H]2O[C@H](C)C[C@H](N(C)C)[C@H]2O)[C@](C)(OC)C[C@@H](C)C(=O)[C@H](C)[C@H]2N(CCCCn3cnc(-c4cccnc4)c3)C(=O)O[C@]12C", "fold change permeability": "0.7 (active)"},
      {"compound": "Cn1ccc2cc3c(cc21)CCN3C(=O)Nc1cccnc1", "fold change permeability": "1.4 (active)"},
      {"compound": "COc1ccc(C2CNC(=O)C2)cc1OC1CCCC1", "note": "(centres undefined)", "fold change permeability": "1.1 (inactive)"},
      {"compound": "Cc1cccc(/C=C/c2ccccc2)n1", "fold change permeability": "1.2 (inactive)"},
      {"compound": "O=C1N(c2ccccc2)c2ccccc2C1(Cc1ccncc1)Cc1ccncc1", "fold change permeability": "0.9 (inactive)"},
      {"compound": "C=C(Cc1ccccc1Cl)C(=O)OCC", "fold change permeability": "1 (inactive)"},
      {"compound": "C[C@]12C=CC(=O)C=C1CC[C@H]1[C@@H]3C[C@@H](O)[C@](O)(C(=O)CO)[C@@]3(C)C[C@H](O)[C@@]12F", "fold change permeability": "1.4 (active)"},
      {"compound": "COc1cc(C(O)C(=O)O)ccc1O", "note": "(centres undefined)", "fold change permeability": "1 (inactive)"},
      {"compound": "Oc1ccc2ccccc2c1SSc1c(O)ccc2ccccc12", "fold change permeability": "1.6 (active)"},
      {"compound": "O=C1CCC(N2C(=O)c3ccccc3C2=O)C(=O)N1", "note": "(centres undefined)", "fold change permeability": "1.6 (active)"},
      {"compound": "S=C(Nc1ccccc1)Nc1nccs1", "fold change permeability": "1.3 (active)"},
      {"compound": "Clc1cccc(Cl)c1CSc1nnc(-c2cnccn2)s1", "fold change permeability": "1.2 (inactive)"},
      {"compound": "CCN[C@H]1CN(CCCOC)S(=O)(=O)c2sc(S(N)(=O)=O)cc21", "fold change permeability": "1.5 (active)"},
      {"compound": "CC1=C(/C=C/C(C)=C/C=C/C(C)=C\\C(=O)O)C(C)(C)CCC1", "fold change permeability": "1.4 (active)"},
      {"compound": "NC(N)=NCCCCN=C(N)N", "fold change permeability": "1.2 (inactive)"},
      {"compound": "Cc1cc(O)c2c(c1)C(=O)c1cc(O)cc(O)c1C2=O", "fold change permeability": "1.3 (active)"},
      {"compound": "C(=C\\c1ccccc1)/CN1CCN(C(c2ccccc2)c2ccccc2)CC1", "fold change permeability": "1.2 (inactive)"},
      {"compound": "Cc1c(C(=O)N2CCOc3ccc(-c4ccc(N)nc4)cc3C2)ccc(S(C)(=O)=O)c1F", "fold change permeability": "1.2 (inactive)"},
      {"compound": "Cc1cc(C(=O)Cn2cc(C#N)ccc2=O)c(C)n1Cc1ccccc1", "fold change permeability": "1.7 (active)"},
      {"compound": "CC(C)C(=O)Nc1n[nH]c2cc(-c3cccc(NS(=O)(=O)C4CC4)c3)ccc12", "fold change permeability": "1.2 (inactive)"},
      {"compound": "CC(=O)O[C@]1(C(C)=O)CC[C@H]2[C@@H]3C=C(Cl)C4=CC(=O)[C@@H]5C[C@@H]5[C@]4(C)[C@H]3CC[C@@]21C", "fold change permeability": "1 (inactive)"},
      {"compound": "O=C(O)CCCCN(CCc1ccccc1OCc1ccc(CCc2ccccc2)cc1)Cc1ccc(C(=O)O)cc1", "fold change permeability": "1.2 (inactive)"},
      {"compound": "CC(C)(C)NCC(O)COc1nsnc1N1CCOCC1", "note": "(centres undefined)", "fold change permeability": "1.4 (active)"},
      {"compound": "OC1(c2ccc(Cl)cc2)CCN(Cc2c[nH]c3ccccc23)CC1", "fold change permeability": "1.4 (active)"},
      {"compound": "CN1CCN(CCCN2c3ccccc3Sc3ccc(Cl)cc32)CC1", "fold change permeability": "1 (inactive)"},
      {"compound": "CC(C)(C)NCC(O)c1ccc(O)c(CO)c1", "note": "(centres undefined)", "fold change permeability": "0.9 (inactive)"},
      {"compound": "O=C1NC(=O)/C(=C/c2ccc(-c3ccc(F)cc3O)o2)S1", "fold change permeability": "1 (inactive)"},
      {"compound": "O=C(C(c1ccccc1)c1ccccc1)N1CCN(CC(O)COc2cccc3ncccc23)CC1", "note": "(centres undefined)", "fold change permeability": "0.8 (inactive)"}
    ]}
  ]
}
